Experimental data: PubChem BioAssay (NCI)
Compounds without any hit were thinned out: in the full panel of roughly 83,000, 20% have a hit.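 Growth was measured after 48 h exposure to one concentration of compound in 96-well plates. Values under 10 count as active.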 Calls of active or inactive are those of the source.

Columns and labels:
Test in all cases: NCI-60 one-dose screen, 48 h (100 = growth as untreated, 0 = no growth, -100 = all killed)
Settings in all cases: 10 µM unless noted
[1] = tested on: HCT-15 colon
[2] = tested on: HT29 colon
[3] = tested on: SNB-75 CNS
[4] = tested on: SNB-19 CNS
[5] = tested on: U251 CNS
[6] = tested on: PC-3 prostate
[7] = tested on: SK-MEL-5 melanoma
[8] = tested on: UACC-62 melanoma
[9] = tested on: LOX IMVI melanoma
[10] = tested on: SK-MEL-28 melanoma
[11] = tested on: SK-MEL-2 melanoma
[12] = tested on: EKVX NSCLC
[13] = tested on: SN12C renal
[14] = tested on: UO-31 renal
[15] = tested on: TK-10 renal
[16] = tested on: ACHN renal
[17] = tested on: CAKI-1 renal
[18] = tested on: A498 renal
[19] = tested on: CCRF-CEM leukemia
[20] = tested on: MOLT-4 leukemia

Measured: growth

O=C1/C(=C\c2cn(CC(O)CN3CCCCC3)c3ccccc23)c2ccccc2N1c1c(Cl)cccc1Cl (stereo not given)
active: [1] -72.8% | [2] -85% | [3] -98.6% | [4] -71.2% | [5] -93.8% | [6] -88.7% | [7] -100% | [8] -84% | [9] -85.1% | [10] -94.4% | [11] -83.4% | [12] -81.3% | [13] -68.2% | [14] -79.8% | [15] -75.9% | [16] -90.5% | [17] -80.3% | [18] -96.3% | [19] -4.36% | [20] -30%

Ic1ccc2[nH]cc(SSc3c[nH]c4ccc(I)cc34)c2c1
active: [6] 7.98% | [9] 4.6% | [15] -13.3% | [17] -6.92% | [19] 8.16%
inactive: [1] 15.6% | [2] 32% | [3] 46.6% | [4] 13.3% | [5] 18.3% | [7] 86.6% | [8] 45.4% | [10] 40.9% | [11] 74% | [12] 23.5% | [13] 42.1% | [14] 36.6% | [16] 16.5% | [18] 40.7% | [20] 13.2%

COc1cc(C)cc2oc3oc(=O)c(-c4nc5ccccc5s4)cc3c(=O)c12
inactive: [1] 102% | [2] 103% | [3] 79.3% | [4] 92.9% | [5] 93.4% | [6] 94.1% | [7] 99.5% | [8] 67.7% | [9] 94.1% | [10] 93.2% | [11] 113% | [12] 105% | [13] 98.4% | [14] 74.6% | [15] 101% | [16] 100% | [17] 91.8% | [18] 85.1% | [19] 107% | [20] 106%

O=C(Nc1ccc(Oc2ccc(F)cc2)c(Cl)c1)c1cnccn1
inactive: [1] 47.7% | [2] 23.7% | [3] 47.7% | [4] 63.7% | [5] 38.2% | [6] 76% | [7] 49.5% | [8] 50.3% | [9] 51.5% | [10] 76.9% | [11] 53.6% | [12] 78% | [13] 69.8% | [14] 65% | [15] 85.8% | [16] 94.1% | [17] 49.7% | [18] 67.7% | [19] 64.1% | [20] 45.1%

O=C1/C(=C/c2ccc(OCc3ccccc3)cc2)Oc2cc(OCCN3CCCCC3)ccc21
inactive: [1] 14% | [2] 33.2% | [3] 83% | [4] 94.3% | [5] 69.8% | [6] 74.9% | [7] 61.6% | [8] 61% | [9] 52.3% | [10] 78.4% | [11] 112% | [12] 80.5% | [13] 82.4% | [14] 70.6% | [15] 104% | [16] 89.6% | [17] 70.5% | [18] 60.9% | [19] 73% | [20] 76.1%

O=C1NC(=O)C(Cc2ccc(OCc3ccc(-c4cc(F)c(F)c(F)c4)cc3)cc2)S1 (stereo not given)
inactive: [1] 88.2% | [2] 107% | [3] 83.2% | [4] 93.5% | [5] 86.1% | [6] 71.4% | [7] 76.5% | [8] 56.2% | [9] 77.4% | [10] 102% | [11] 94.4% | [12] 80.9% | [13] 80.1% | [14] 64.5% | [15] 100% | [16] 83.9% | [17] 53.9% | [18] 95.5% | [19] 80.4% | [20] 76.8%

CCCC[C@@H](C=O)NC(=O)[C@H](CC(C)C)NC(=O)[C@H](CC(C)C)NC(=O)OCc1ccccc1
active: [1] 8.85% | [2] -19.4% | [3] -45.1% | [5] 5.84% | [6] 5.37% | [7] -71% | [8] -38% | [9] -65.2% | [10] -21.7% | [12] -14.2% | [13] 2.11% | [15] -20.2% | [17] 4.61% | [18] -47.6% | [19] -26.5% | [20] -11.7%
inactive: [4] 22.1% | [11] 13.4% | [14] 23.8% | [16] 25.3%

CCN1c2ccccc2C(Cl)(c2ccc(N(C)C)cc2)c2ccccc21
active: [2] 3.81%
inactive: [1] 73.6% | [3] 68.5% | [4] 53.8% | [5] 19.5% | [6] 25.6% | [7] 78.9% | [8] 51.6% | [9] 18.9% | [10] 86.2% | [11] 81.5% | [12] 69.1% | [13] 46.1% | [14] 57.6% | [15] 62.8% | [16] 72.7% | [17] 62.9% | [18] 135% | [19] 17% | [20] 65.6%

Cc1cccc(C[C@H](NC(=O)Nc2ccc(Cl)cc2F)C(=O)N[C@@H]2C(=O)N3C[C@H](OC(=O)CCN(C)C)C[C@H]3C(=O)N3CCCC[C@H]3C(=O)N[C@@H](C)C(=O)N3C[C@H](C)C[C@H]3C(=O)O[C@H]2C)c1
active: [2] 5.77% | [7] 6.65% | [18] -11.1%
inactive: [1] 64.8% | [3] 13.5% | [4] 21.3% | [5] 22.9% | [6] 16.7% | [8] 13.4% | [9] 23.9% | [10] 25.8% | [11] 24.4% | [12] 47.3% | [13] 12.5% | [14] 31.1% | [15] 47.8% | [16] 27.5% | [17] 15.5% | [19] 42.4% | [20] 27.8%

CCCCOC(=O)c1cccc([N+](=O)[O-])c1
active: [19] 1.56%
inactive: [1] 118% | [2] 107% | [3] 94.9% | [4] 113% | [5] 97.4% | [6] 95% | [7] 110% | [8] 108% | [9] 108% | [10] 119% | [11] 113% | [12] 93.4% | [13] 108% | [14] 94.7% | [15] 111% | [16] 112% | [17] 105% | [18] 94.7% | [20] 122%

Cc1cccc([N+](=O)[O-])c1I
inactive: [1] 113% | [2] 106% | [3] 94.9% | [4] 106% | [5] 93.8% | [6] 85.5% | [7] 109% | [8] 107% | [9] 101% | [10] 114% | [11] 112% | [12] 95.4% | [13] 107% | [14] 85.1% | [15] 113% | [16] 105% | [17] 100% | [18] 93% | [19] 87.2% | [20] 122%

CC1Cc2ccc(OCCN(C)C)cc2C1=O (stereo not given)
inactive: [1] 108% | [2] 98.5% | [3] 98% | [4] 106% | [5] 89.5% | [6] 89.9% | [7] 91.6% | [8] 105% | [9] 96.4% | [10] 103% | [11] 91.9% | [12] 109% | [13] 101% | [14] 88.1% | [15] 84.6% | [16] 106% | [17] 98% | [18] 91.2% | [19] 103% | [20] 102%

COc1cc(OC)c(/C=C/C(=O)c2c(N)cc(OC)cc2OC)c(OC)c1
inactive: [1] 21.2% | [3] 23.5% | [4] 27.9% | [5] 11.9% | [6] 11.8% | [7] 17% | [9] 23.2% | [10] 61% | [11] 12.4% | [12] 49.3% | [13] 37% | [14] 43.7% | [15] 44.3% | [16] 36.6% | [17] 12.3% | [19] 12.3% | [20] 35.8%
active: [2] 3.5% | [8] 9.68% | [18] -11.4%

CCN(CC)c1ccc2cc(C(Nc3ccc(Cl)cc3)c3nnnn3C(C)(C)C)c(=O)oc2c1 (stereo not given)
inactive: [1] 91.8% | [2] 90.7% | [3] 68.5% | [4] 87% | [5] 82.6% | [6] 71.5% | [7] 80% | [8] 70% | [9] 72.4% | [10] 95.8% | [11] 89.5% | [12] 81.4% | [13] 89.6% | [14] 71.8% | [15] 85.7% | [16] 92.4% | [17] 73.1% | [18] 81% | [19] 93.5% | [20] 63.5%
